Screening results from PubChem.
This is a sample that favours compounds with a hit; in the whole collection about 12% have one here.
Cycloheximide cs: affects cycloheximide protein synthesis inhibition readout, counter-screen | AID 2314 | max response, % | cell reporter, cycloheximide protein synthesis inhibition counterscreen | hit rate 12% among 300,000; in the data active = max response mostly above about 13%, no sharp cut-off; inactive = mostly below about 14%; note: read at 38.3 µM for the half of the compounds with a filed dose; 0% is about no effect
Shiga inhibitor: blocks Shiga toxin action in Vero cells; Vero cells, Shiga toxin protein synthesis inhibition reporter; inhibition, % at 38.7 µM; hit rate 9.2% among 290,000; in the data active = inhibition mostly above about 28%, no sharp cut-off; inactive = mostly below about 43%; note: 0% is about no effect
Lassa entry inh: inhibitors of Lassa virus binding or cell entry. Lassa virus pseudotype entry inhibition, cell reporter. hit rate 1.2% among 300,000. Potency, µM (highest dose often 37.9 µM), inactives show at the top dose activity change, negative = inhibition, actives largely listed as inhibitors. AID 540256; calls by dose curve; tested in HEK293 cells; note: potency is the fitted concentration of half-maximal effect; % is set by controls: 0 for no effect and ±100 for the full control effect; nearly all actives have a fitted effect of over 50% in size
MARV entry inh: Marburg virus entry inhibition; Marburg virus pseudotyped entry inhibition, cell reporter; Potency, µM (doses to about 37.8 µM), without a hit: at the top dose activity change, negative = inhibition, hits mostly inhibitors; hit rate 1.8% among 300,000; AID 540276; calls by dose curve; tested in HEK293 cells; note: potency is the fitted concentration of half-maximal effect; % is set by controls: 0 for no effect and ±100 for the full control effect
An asterisk follows results filed as active; i = inactive; ? = inconclusive; . = no result shown; + = active, no number; [ ] = remark or other dose.

SMILES	Cycloheximide cs	Shiga inhibitor	Lassa entry inh	MARV entry inh
Cc1ccc(C(=O)NC2CCCC2)s1	11*	53	.	.
O=C(N/N=C/c1c(O)ccc2ccccc12)c1[nH]ncc1Br	44*	82*	16µM*	?
CC(OC(=O)CCc1nc2ccccc2c(=O)[nH]1)C(=O)c1ccc(C(C)(C)C)cc1 (stereo not drawn)	22*	60*	9%	-7%
C/C(=N/OC(=O)c1ccc(Cl)cc1Cl)c1oc(C)nc1C	10	5	-4%	21%[46.1 µM]
O=C(NNC(=S)Nc1ccccc1Cl)c1ccccc1Cl	-2	-8	-22%	?
Cc1ccc2c(c1)c(C)cc[n+]2Cc1ccccc1	0	-5	?	10µM*
O=C(COC(=O)c1sc2ccccc2c1Cl)NC1CCCCC1	20*	13	7%	33%
CN(C)c1ccc(/C=C(\C#N)C(=O)NCc2ccco2)cc1	50*	85*	8%	27%
Cc1nnnn1CC(=O)Nc1ccccc1[N+](=O)[O-]	2	-1	5%	1%
CC(Cc1ccccc1)N1C(=O)c2cccc([N+](=O)[O-])c2C1=O (stereo not drawn)	7	0	14%[46.1 µM]	3%[46.1 µM]
Cc1ccccc1OC(C)C(=O)Nc1ccc2c(c1)OCCO2 (stereo not drawn)	34*	21	.	.
CCOc1ccc(N(CC(=O)NC2CCCCC2C)S(=O)(=O)c2c(C)noc2C)cc1 (stereo not drawn)	14*	16	.	.
CC(C)c1ccc(C(=O)Nc2ccc(N3CCOCC3)cc2)cc1	8	15	-24%	?
COC(=O)c1ccccc1NS(=O)(=O)c1cc2c(cc1C)N(C)CCO2	.	.	10µM*	.
O=C(Nc1ccc2c(c1)C(=O)NC2=O)c1ccc2ncsc2c1	22*	92*	7%[46.1 µM]	29%[46.1 µM]
O=C(Nc1nc2ccc([N+](=O)[O-])cc2s1)c1ccco1	27*	44	.	.
CCN1C2=C(C=C/C1=C1\C(=O)N(C)C(=S)N1C1CCCCC1)CCCC2	.	.	.	2%[46.1 µM]
CCOc1ccc(NC(=O)C(c2ccccn2)N(C(=O)CCl)c2ccc(F)cc2)cc1 (stereo not drawn)	32*	+	25%	-12%
CC(=O)Nc1cccc(C(=O)/C=C/c2ccc[nH]2)c1	26*	54*	.	.
O=C(Nc1ccc(NC(=O)c2cccs2)cc1)c1ccccc1	24*	46*	?	?
C/C(=N\NC(=O)c1sccc1C)c1cccnc1	41*	89*	.	.
CC(=O)N1CCc2cc(S(=O)(=O)NC(CC(C)C)C(=O)Nc3ccc(C(C)C)cc3)ccc21 (stereo not drawn)	.	.	2%[46.1 µM]	-21%[46.1 µM]
Cc1ccsc1C(=O)N1CCCC(CO)(Cc2ccccc2)C1 (stereo not drawn)	22*	38	?	1%[46.1 µM]
COC(=O)c1[nH]c(C)c(/C(O)=C2\C(=O)C(=O)N(CCN3CCOCC3)C2c2cccs2)c1C (stereo not drawn)	-4	-14	11%	21%
CCCn1nc(NC(=O)c2cccs2)c2cc3ccc(C)cc3nc21	-1	-1	.	.
SMILES	Cycloheximide cs	Shiga inhibitor	Lassa entry inh	MARV entry inh
CCCCOc1ccc(-c2cc(C(=O)NNC(=S)NCC)c3ccccc3n2)cc1	-6	-17	?	1.5µM*
CC1CC(C)CN(c2ncnc3c2cnn3-c2ccc(Cl)cc2)C1 (stereo not drawn)	59*	105*	.	.
COc1nc(-c2ccc(C)cc2)ccc1-c1noc(-c2cccnc2)n1	-2	8	8%	7%
CC(NCCC(c1ccccc1)c1ccccc1)c1ccccc1 (stereo not drawn)	-9	-16	23µM*	?
Cc1cc(-c2nnc(SCCC(=O)Nc3ccccc3)o2)no1	35*	-12	-5%	-18%
Cc1ccc(NC(=O)Nc2ccc3c(c2)CCC3)cc1	48*	54*	17%[46.1 µM]	?
COCC1CCN(C(=O)c2cc(COc3ccc(C)c(C)c3)on2)C1 (stereo not drawn)	10	12	-4%	13%
CCC(=O)Nc1cccc(-c2cn3ccsc3n2)c1	17	43	6%	4%[46.1 µM]
O=C(Nc1ccccc1C(F)(F)F)c1noc2c1CCCC2	.	.	6%[46.1 µM]	?
CCOP(=O)(OCC)C(CC)N1CCOCC1 (stereo not drawn)	-9	-19	22%	21%[46.1 µM]
COC(=O)c1cc(C(=O)N2CCN(c3ccccc3OC)CC2)cc([N+](=O)[O-])c1	-2	48	-28%	?
COC(=O)c1ccc(NC(=O)c2ccc(CN3CCOCC3)cc2)cc1	1	-3	-22%[14.3 µM]	?
CCCC[C@@H](C=O)NC(=O)[C@H](CC(C)C)NC(=O)[C@H](CC(C)C)NC(C)=O	42*	77*	.	.
CSc1nc(C)cc(Oc2ccccc2)n1	10	-12	16%[46.1 µM]	1%[46.1 µM]
Cc1ccc(C(=O)NCCc2c[nH]c3ccccc23)c(C)c1	79*	87*	11µM*	?
O=C(Nc1nc(COc2ccccc2)cs1)C12CC3CC(CC(C3)C1)C2	19	27	-5%	-5%
